Screen size: about 6,200 compounds; about 2,900 (47%) were called active. Cut-off read from the data, not from the text of the source: active = inhibition above about 50%; inactive = the rest. So high a share suggests a set chosen from earlier hits. Some of the results follow.
Test: Mycobacterium tuberculosis growth inhibition, primary screen (AID 1259343)
Settings: inhibition: at 10 µM, hits give high values; outcome: 10 uM

SMILES | inhibition
CC(NC(=O)c1cc(Cl)ccc1NS(C)(=O)=O)c1ccc2c(c1)OCO2 (centres undefined) | 7.73% (inactive)
Cc1ccc(C2CC(c3cccc(F)c3)=NN2C(=O)CN2CCC(Cc3ccccc3)CC2)cc1 (centres undefined) | 42.1% (inactive)
O=C1NC(=O)C(=Cc2ccc(F)cc2)S1 | -10.1% (inactive)
COc1ccc(S(=O)(=O)Oc2cccc(CNCc3ccc(F)cc3)c2)cc1 | 30.6% (inactive)
O=C(CC1CCCCC1)NCc1ccn(-c2ccccc2F)n1 | 25.1% (inactive)
Cc1cc(NC(=O)c2ccccc2)n(-c2nc3c(c(=O)[nH]2)CCC3)n1 | -26.4% (inactive)
O=S(=O)(Cc1ccccc1)c1nnnn1-c1ccccc1 | 101% (active)
O=C(c1ccccc1C(F)(F)F)N1CCC(c2nc(-c3ccc(Cl)cc3F)no2)CC1 | 15.5% (inactive)
COC(=O)c1cnc(Nc2nc(C(N)c3ccccc3Cl)cs2)nc1C(F)(F)F (centres undefined) | 94% (active)
Cc1ccccc1OCC1=NN2C(=N)/C(=C/c3ccc(Br)o3)C(=O)N=C2S1 | 51.2% (active)
C=CCn1c(SC(C)c2nc3sc(C)c(C)c3c(=O)[nH]2)nnc1C1CCCCC1 (centres undefined) | 0.9% (inactive)
O=C1CCc2c(OCc3ncc(-c4cccc(Cl)c4)o3)cccc21 | 39.9% (inactive)
COc1cccc(OCCCOc2ccc(/C=C3\C(=N)N4N=CSC4=NC3=O)cc2)c1 | 88.5% (active)
c1ccc(-c2nc(SCC3CCOCO3)oc2-c2ccccc2)cc1 (centres undefined) | -19.9% (inactive)
CCOc1ccc(N=Nc2c(C)n[nH]c2C)cc1 | -45% (inactive)
CC(C)N(C(=O)CCl)c1ccccc1 | 100% (active)
CC1CC(=O)NN1C(=O)/C=C/c1cn(-c2ccccc2)nc1-c1ccccc1 (centres undefined) | 38.7% (inactive)
CC(O)CN1CCN(C(=O)c2cc(Cl)c(Cl)n2C)CC1 (centres undefined) | -16.4% (inactive)
CCCN1C(=O)C(=Cc2ccc(OC)cc2OC)SC1=S | 2.79% (inactive)
Fc1ccc(-c2cc(CNc3nccc(C4CCCC4)n3)no2)cc1 | 44.8% (inactive)
CN=c1scc(-c2ccccc2)n1N=Cc1ccccc1Br | 6.14% (inactive)
S=c1nn[nH]n1-c1cccc(Cl)c1 | 10% (inactive)
O=C(Nc1ccc(Oc2ccccc2)nc1)C1CCN(Cc2cccc3nonc23)CC1 | inactive
COCC(=O)Nc1cccc(-c2ccc3c(c2)OCCO3)c1 | 63.2% (active)
Cc1ccc2c(c1)CCCN2C(=O)/C=C/c1ccco1 | 44.5% (inactive)

SMILES | inhibition
OC(c1ccc(Cl)c(F)c1)c1ncc(-c2cccc(F)c2)[nH]1 (centres undefined) | 36.1% (inactive)
CC1CCCN(S(=O)(=O)NCc2ccccc2Cl)C1 (centres undefined) | -12.8% (inactive)
Clc1ccc(Cc2noc(-c3cccs3)n2)c(Cl)c1 | 84.3% (active)
c1ncc(-c2ccc(NCC3CCOCC3)cc2)o1 | 35.5% (inactive)
Clc1ccccc1-c1nc2c(NCCc3ccccc3)nccc2[nH]1 | 60.4% (active)
COc1ccc(-n2ccnc2CN2CCc3c([nH]c4ccccc34)C2c2ccccn2)cc1 (centres undefined) | inactive
O=C(Cc1cc(-c2cc3ccccc3o2)on1)NCc1ccco1 | 91.1% (active)
O=C(CSc1ncnc2c1nnn2-c1ccc(F)cc1)OCc1ccccc1 | 2.43% (inactive)
CC(C)(C)c1cc2nc(C(=O)O)cc(-c3ccc(Cl)cc3)n2n1 | 83.5% (active)
Cn1cc(C(=O)Nc2ccc(Oc3cccc(C#N)c3)cc2)ccc1=O | 23.5% (inactive)
CC1=CC(=O)c2c(O)cccc2C1=O | 102% (active)
Cc1ccc(CNC(=O)CN2CCc3sccc3C2C)cc1 (centres undefined) | 27% (inactive)
COc1ccc(C(CC(=O)c2cccs2)Sc2ccccc2NC(C)=O)cc1 (centres undefined) | 53.2% (active)
COc1ccc(-n2nc3ccc(N)cc3n2)cc1 | -45% (inactive)
NC(=S)Nc1cccc(Br)c1 | 32.7% (inactive)
CC(C)=CCC/C(C)=C/C(=O)NCc1ccccn1 | -13% (inactive)
CCCNc1nc(SC)nc2c1cnn2CCNC(=O)c1c(F)cccc1Cl | 60.4% (active)
O=C(Nc1ccc(C(F)(F)F)[nH]c1=O)c1ccccc1 | -22.3% (inactive)
O=C(Nc1nncs1)c1ccc(C2CCCCC2)cc1 | 82.1% (active)
CCc1ccc(CN(C)Cc2nc(COc3ccccc3)no2)nc1 | 93.7% (active)
Oc1[nH]c2c(Cl)cc(Cl)cc2c1N=Nc1nc2ccccc2o1 | 101% (active)
CC(=NNC(=O)NC1CCCCC1)c1ccco1 | -56.6% (inactive)
CCNC(=S)N1CCN(S(=O)(=O)c2ccc(Cl)s2)CC1 | 99.5% (active)
CCOc1ccc(Oc2ccccc2NC(C)=O)cc1 | 73.6% (active)
NC(=O)c1ccc(OCc2cc(Cl)c3c(c2)OCO3)cc1 | 35.7% (inactive)

SMILES | inhibition
O=C(Nc1ncc(Cc2ccccc2Cl)s1)c1cnccn1 | 92.8% (active)
CCCN(CC(=O)N(Cc1ccccc1)Cc1sccc1C)C(=O)Nc1ccc(C(=O)OCC)cc1 | 89.4% (active)
CCCc1cc(=O)oc2cc(O)ccc12 | 55.5% (active)
COc1ccc(C23CC4CC(CC(C(=O)O)(C4)C2)C3)c(F)c1 | 21.2% (inactive)
N#CC(=Cc1ccc(Sc2ccccc2)o1)C(=O)NC1CCCCC1 | 92.9% (active)
CCCn1cc(CNC(=O)c2ccc(Cl)cn2)cn1 | -32.2% (inactive)
O=C1CSC2=NCN(c3ccc(Cl)c(Cl)c3)CN12 | 71.9% (active)
COc1ccc([C@@H]2CC(=O)c3c(O)cc(O)cc3O2)cc1O | 67.2% (active)
O=S(=O)(Nc1ccc2c(c1)CCC2)c1ccc(Br)cc1 | 32.5% (inactive)
CCN(CC)c1ccc(N2C(=O)CNC2=S)cc1 | 54.3% (active)
O=C(Oc1ccccc1C(=O)O)c1ccccc1O | inactive
O=C(c1cc(COc2ccc(-n3cncn3)cc2)on1)N1CCCCO1 | inactive
Cc1ccc(S(=O)(=O)NCC2CCN(c3ccccc3)C2)c(C)c1 (centres undefined) | 52.8% (active)
N#Cc1ccc(-c2ccc(O)cc2)cc1 | 96.9% (active)
CCCCc1ccc(NC(=O)CSc2n[nH]c(=O)c3cc(-c4ccco4)nn23)cc1 | 98.1% (active)
CC1(C)CC(=O)C(C(=O)Nc2sc3ccccc3c2Cl)C(=O)C1 | 98.3% (active)
N#Cc1c(NC(=O)c2ccc([N+](=O)[O-])s2)sc2c1CCCC2 | 99.4% (active)
Cc1cccc(C)c1NC(=O)CN(C)c1cnn(Cc2ccccc2)c(=O)c1Cl | 32.3% (inactive)
OCc1cn(-c2ccccc2)nc1-c1cc2ccccc2o1 | 74.7% (active)
Nc1nc(Cl)nc2c1ncn2[C@@H]1O[C@H](CO)[C@@H](O)[C@H]1O | 80.5% (active)
CCOC(=O)CSc1ncnc2c1nnn2Cc1ccc(Cl)cc1 | -17.6% (inactive)
O=C(COc1ccccc1F)Nc1ccc2c(c1)OC(F)(F)O2 | 21.4% (inactive)
c1ccc(-c2ccc(C(c3ccccc3)n3ccnc3)cc2)cc1 (centres undefined) | 79.7% (active)
Cn1ncc2c(N3CCC(OCc4cccnc4)CC3)nc(C(C)(C)C)nc21 | 85.9% (active)
CSCCC(=O)N1CCC(C(=O)Nc2ccc(Oc3ccccc3F)cc2)CC1 | 76.3% (active)

SMILES | inhibition
N#CC1(C(=O)Nc2nc(-c3ccc(Cl)s3)cs2)CCCC1 | 89.1% (active)
Brc1ccccc1-c1nnc(SCc2ncc(-c3ccccc3)o2)o1 | -4.92% (inactive)
COC(=O)C1=C(O)C(C(=O)OC)C(c2cccs2)C(C#N)(C#N)C1c1cccs1 (centres undefined) | 4.02% (inactive)
Cc1cc(C)nc(NN=Cc2cc(Br)cc(Br)c2O)n1 | 102% (active)
CC(=O)O[C@H]1C[C@@H](OC(C)=O)C(C)(C)C2C[C@@H](OC(C)=O)[C@]3(C)C(CC[C@@]4(C)[C@H](c5ccoc5)C(=O)[C@H]5O[C@]543)[C@]21C (some centres undefined) | 36.2% (inactive)
Cc1cc(-c2nnn(CC3(O)CCCCC3)n2)ccc1F | 86.8% (active)
COc1ccccc1CC(=O)NC1CCSc2ccccc21 (centres undefined) | -22.7% (inactive)
O=c1oc2c(-c3ccc(Br)cc3)cc(O)cc2s1 | 48.6% (inactive)
CC(=NNC(=O)c1cc(-c2cccc3ccccc23)n[nH]1)c1ccccc1O | 41.3% (inactive)
Cc1cccc(OCC(O)Cn2cnc3ccc(Cl)cc3c2=O)c1 (centres undefined) | 86.5% (active)
O=[N+]([O-])c1cc(S(=O)(=O)Nc2ccc(Br)cc2)ccc1Cl | 66.2% (active)
CCNC(=O)NC(=O)C(C)Sc1nnc(Nc2ccc(C)cc2)s1 (centres undefined) | 99.2% (active)
COc1cccc(-c2ccc(CNC(=O)c3n[nH]c(=O)[nH]3)cc2)c1 | 76.1% (active)
Nc1ccc(Oc2ccc(Oc3ccc(N)cc3)cc2)cc1 | 72.7% (active)
CCCCCC(C)NC(=O)c1ccc([N+](=O)[O-])s1 (centres undefined) | -12.6% (inactive)
CC(C)c1cc(C(=O)N2CCCC(C(=O)c3ccc4ccccc4c3)C2)on1 (centres undefined) | 15.6% (inactive)
O=C(Nc1ccc(Oc2ccccc2)nc1)C1CCN(C(=O)c2cccs2)CC1 | 77.1% (active)
CCS(=O)(=O)N1CCC(C(=O)Nc2nc(-c3ccc(Br)cc3)cs2)CC1 | 33.8% (inactive)
O=C(c1ccc([N+](=O)[O-])cc1)N1CCN(c2nc(-c3ccccc3)c3cc(Cl)ccc3n2)CC1 | 68% (active)
FC(F)Sc1ccc(NC(=S)NN2CCCCC2)cc1 | 28.6% (inactive)
CCOC(=O)CSc1nnc(CSc2cc(C)nc(N3CCCC3)n2)o1 | 93.2% (active)
Cn1ccc(NS(=O)(=O)/C=C/c2ccc(Cl)cc2)n1 | 41.7% (inactive)
Clc1ccc(CSc2nnc(-c3ccco3)o2)cc1Cl | 88% (active)
Cc1noc(-c2ccc(N3CC[C@@H](c4ccc5c(c4)OCO5)[C@H](O)C3)nc2)n1 | 12.9% (inactive)

Source: PubChem BioAssay AID1259343 (VanderVen Lab, College of Veterinary Medicine, Cornell …, 2017)
